High-throughput results (PubChem BioAssay)
Rab9 promoter act: Rab9 promoter activation | Huh7 Rab9 promoter-luciferase reporter, luminescence, 24 h | Potency, µM (titrated, usually from 9.22 µM), actives largely listed as activators | 320,000 tested, 2.8% active | AID 485297; further: nearly all actives have a fitted effect of over 60% in size
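Quantitative HTS format; Huh7 Rab9-luciferase reporter cells (1500/well) receive compound 2 h post-plating, incubate 24 h at 37 °C, then get luciferase reagent for 10 min before luminescence reading.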
SMN2 splice up: SMN2 splice variant enhancement; HEK293 SMN2-luciferase splicing reporter, luminescence, 30-36 h; Potency, µM (titrated, usually from 46.1 µM), most hits filed as activators; 210,000 tested, 2.8% active; further: nearly all actives have a fitted effect of over 55% in size
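qHTS luciferase splicing reporter: luminescence rises when SMN2 exon 7 is included in transfected HEK293 cells. Compound exposure lasted 30-36 h at 37C, with 4.5 mM final sodium butyrate as control, followed by a ONE-Glo read.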
ELG1 genotox: induces genotoxicity in HEK293T cells with luciferase-tagged ELG1 | HEK293T ELG1-luciferase reporter, luminescence, 16 h | Potency, µM (highest dose often 46 µM), hits mostly activators | 330,000 tested, 1.3% active | AID 504466; further: nearly all actives have a fitted effect of over 60% in size
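Quantitative HTS format in 1536-well plates. HEK293T ELG1-luciferase reporter cells receive test compound and are incubated 16 hr at 37 °C, 5% CO2; ONE-Glo added, 30 min room temperature, then luminescence read.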
NPC1 prom act: NPC1 promoter activation; Huh7 NPC1 promoter luciferase reporter, 24 h; Potency, µM (doses to about 9.22 µM), hits mostly activators; 320,000 tested, 2.4% active; AID 485313; further: nearly all actives have a fitted effect of over 60% in size
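Huh7 reporter cells (NPC1 promoter driving luciferase) are dosed with compound for 24 h at 37 °C, 5% CO2; luciferase detection reagent is then added and luminescence measured after 10 min at ambient temperature.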
KinaseGlo FLuc: Kinase-Glo luciferase inhibition (counter-screen) | Kinase-Glo luciferase, ATP luminescence, 8 min | AID 1379 | 200,000 tested, 0.28% active | Potency, µM (titrated, usually from 38.3 µM), actives largely listed as inhibitors; further: nearly all actives have a fitted effect of over 60% in size
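Luminescence was the read-out, taken after 8-minute incubation at ambient temperature. Luciferase turned over luciferin with 10 uM ATP in imidazole pH 7.2 buffer containing KCl, MgCl2, Tween 20 and BSA.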
FLuc counter: inhibits or activates purified firefly luciferase, miR-21 counter-screen. purified FLuc, Km substrates, luminescence inhibition. Potency, µM (top dose mostly 57.5 µM), actives largely listed as inhibitors. 360,000 tested, 6.9% active. AID 588342; further: nearly all actives have a fitted effect of over 55% in size
Target sequence (P08659 whole entry, looked up): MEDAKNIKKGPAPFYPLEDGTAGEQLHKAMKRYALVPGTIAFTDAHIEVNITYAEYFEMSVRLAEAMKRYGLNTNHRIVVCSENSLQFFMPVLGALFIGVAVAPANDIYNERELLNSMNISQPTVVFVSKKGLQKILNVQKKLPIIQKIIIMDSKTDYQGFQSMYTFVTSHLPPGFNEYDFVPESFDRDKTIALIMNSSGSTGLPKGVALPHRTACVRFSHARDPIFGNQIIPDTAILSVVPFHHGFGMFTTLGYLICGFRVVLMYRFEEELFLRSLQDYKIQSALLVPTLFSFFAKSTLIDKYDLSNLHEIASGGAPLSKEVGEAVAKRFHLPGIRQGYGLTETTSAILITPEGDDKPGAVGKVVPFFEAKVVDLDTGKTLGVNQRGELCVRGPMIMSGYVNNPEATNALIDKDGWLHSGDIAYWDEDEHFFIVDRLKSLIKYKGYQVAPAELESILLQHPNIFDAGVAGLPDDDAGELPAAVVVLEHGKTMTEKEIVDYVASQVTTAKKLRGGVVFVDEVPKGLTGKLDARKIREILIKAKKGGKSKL
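Biochemical qHTS of compounds, final roughly 60 µM downward over six points, against 10 nM purified firefly luciferase using Km concentrations of substrates (10 uM D-luciferin, 10 uM ATP) in Tris acetate pH 7.5 buffer; luminescence output.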
A number is an active result; – = inactive; ? = inconclusive; · = not tested or not shown; [ ] = another dose, or the depositor's remark. An excerpt weighted towards active compounds, which were near 7.3% of everything screened. The call rests on the fitted dose curve; in most records, active means well fitted curve in the direction sought with a large enough effect; inconclusive means small, poorly fitted or top-dose-only effect, or another doubt; inactive means no such curve, though single readings can be large; an effect the other way counts as inactive or inconclusive.

SMILES | Rab9 promoter act | SMN2 splice up | ELG1 genotox | NPC1 prom act | KinaseGlo FLuc | FLuc counter
Cc1ccc(NC(=O)c2sc3nc(C)cc(C)c3c2N)cc1 | 0.562µM | · | ? | 0.562µM | · | 1.2µM
COc1ccccc1NC(=O)c1ccc(-c2ccccc2[N+](=O)[O-])o1 | ? | – | – | ? | – | 11µM
COc1cc(/C=N/NC2=NCCCCC2)ccc1O | – | · | – | – | · | –
O=S(=O)(Nc1ccc(C(F)(F)F)cc1)c1ccc2c(c1)OCCO2 | · | – | · | · | · | –
O=C(O)Cn1cc(/C=C2/SC(=O)N(CC(=O)N3CCCCCC3)C2=O)c2ccccc21 | – | · | – | – | · | ?
COc1ccc(-c2cc3nc(C)cc(-c4ccc(OC)cc4)n3n2)cc1 | – | · | – | – | · | ?
Cc1cc(C)cc(N(CC(=O)NCCc2ccc(Cl)cc2)S(=O)(=O)c2c(C)noc2C)c1 | · | – | · | · | · | –
CCc1ccc(N2C(=O)N(CC(=O)C(C)(C)C)c3ccccc3S2(=O)=O)cc1 | · | · | · | · | · | –
CSc1ncccc1C(=O)OCC(=O)c1ccccc1 | – | – | – | – | – | 12µM
COc1cccc(Cn2cccc(NC(=O)Nc3ccccc3C)c2=O)c1 | – | · | – | – | – | –
COc1ccc(CCNC(=O)c2nc(SCc3ccc(C)cc3)ncc2Cl)cc1OC | · | – | · | · | · | –
Cc1cc(-c2nc3ccccc3c(=O)o2)ccc1[N+](=O)[O-] | – | · | ? | – | · | 2.7µM
CCOc1ccc2nc(NS(C)(=O)=O)sc2c1 | – | 14µM | ? | – | – | 17µM
CSc1ccc(CCNC(=O)c2cnc3c(C)cccn3c2=O)cc1 | · | · | · | · | · | –
Brc1ccc(-c2nc(N/N=C/c3cccnc3)c3ccccc3n2)cc1 | 2.5µM | 13µM | ? | 2.8µM | 7.1µM | 0.21µM
CCOC(=O)c1c(NC(=O)c2cc(CC)on2)sc(C)c1C | · | – | · | · | · | –
CCN(C(=O)CSc1nc2n[nH]c(C)c2c(=N)n1-c1cccc(OC)c1)c1cccc(C)c1 | · | · | · | · | · | –
CCCc1ccc2oc(C(=O)NCCCN3CCOCC3)c(C)c2c1 | –[1.84 µM] | · | ? | – | · | 13µM
CCC(C)S(=O)(=O)c1oc(-c2cccs2)nc1S(=O)(=O)c1ccccc1 (configuration not stated) | · | – | · | · | · | ·
CCC(C(=O)NCCc1ccc(OC)c(OC)c1)n1nc(C)c2sc3ccccc3c2c1=O (configuration not stated) | · | · | · | · | · | 19µM
O=C(O)c1cccc(NC(=O)c2ccc(N3C(=O)c4ccc(C(=O)Nc5cccc(C(=O)O)c5)cc4C3=O)cc2)c1 | ? | · | – | – | · | 27µM
Cc1noc(C)c1S(=O)(=O)N1CCCC(C(=O)Nc2ccc(C(C)C)cc2)C1 (configuration not stated) | · | ? | · | · | · | –
O=C(OCc1ccccc1F)c1ccc2c(c1)-c1ccccc1C2=O | 2.2µM | ? | ? | 2.2µM | – | ?
COc1ccc(C(=O)NCC(=O)OCc2ccc(F)cc2Cl)cc1OC | – | – | – | – | – | –
CCC(=O)Nc1ccc(OCc2nc3ccccc3s2)cc1 | 0.63µM | 5µM | 2.9µM | 2µM | – | 4.3µM
SMILES | Rab9 promoter act | SMN2 splice up | ELG1 genotox | NPC1 prom act | KinaseGlo FLuc | FLuc counter
O=C(O)C[n+]1ccccc1 | · | –[9.22 µM] | · | · | –[7.66 µM] | ·
CCn1cc(C2=NOC(C(=O)Nc3ccc4c(c3)OCO4)C2)c(C)n1 (configuration not stated) | – | – | – | – | – | –
Cc1ccc(F)cc1NC(=O)CCc1c(C)nn(-c2ccc(N3CCCCC3)nn2)c1C | – | · | – | ? | · | 11µM
O=[N+]([O-])c1cccc(Cl)c1Cl | · | – | · | · | · | ·
CCOCCCn1c(SCC(=O)Nc2ccccc2OC)nc2c(oc3ccccc32)c1=O | · | – | · | · | · | –
O=C(Nc1ccc2c(c1)OCO2)Nc1ccccn1 | 0.891µM | · | ? | 2.82µM | – | 12µM
CCOCCCNC(=O)c1ccc(NC(=O)N2CCCCc3ccccc32)cc1 | · | · | · | · | · | –
Cc1ccc(S(=O)(=O)CC(=O)Nc2ncc([N+](=O)[O-])s2)cc1 | – | · | – | – | · | –
Cn1cccc1C(=O)NC1CCCCCC1 | 2.2µM | · | ? | ? | · | 17µM
O=C(c1ccc(-c2ccc([N+](=O)[O-])cc2)o1)N1CCCCC1 | 1µM | ? | ? | 4µM | – | 6.7µM
CCOc1ccc2nc(N3CCCC(C(=O)NC4CCCC4)C3)sc2c1 (configuration not stated) | ? | · | – | ? | · | 3.01µM
